Shown are actives, neighbours in structure and some others; about 19% of the full set was active somewhere.
HepG2 tox: HepG2 cytotoxicity, counter-screen for TGF-b inhibitors | hit rate 0.76% among 410,000 | HepG2 CAGA-GFP viability, ATP luminescence, 18 h | Potency, µM (series often up to 46.1 µM), for inactives: at the top dose activity change, negative = cytotoxicity, hits mostly cytotoxic; also: potency is read from the fitted curve at half-maximal effect
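CellTiter-Glo luminescence gave cytotoxicity after 18 hours at 37 degrees C. The cells were HepG2 CAGA-GFP in 1% FBS DMEM, stimulated with 500 pg/mL TGF-beta after compound addition. %Activity was normalised to no-cell wells (complete cell-killing) and DMSO (no toxicity), and curves were fitted and classified.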
IL-1B inflam inh: inflammasome signaling inhibition, IL-1 beta readout | activity change, % at 57.5 µM | hit rate 4.7% among 360,000 | THP-1 LPS/ATP IL-1B secretion, AlphaLISA, 16 h; hits give low values | AID 743279; in the data active = activity change below about -50%; inconclusive = mostly about -30% to -49%; also: % is scaled to controls: 0 for no effect and ±100 for the full control effect
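THP-1 cells pretreated 1 hr with compounds (up to 57.5 uM final), then stimulated with LPS (250 ng/mL final) plus ATP (1.25 mM final); secreted IL-1B measured by AlphaLISA after 16 hr, decreased signal indicating inhibition.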
DT40 TDP1 CPT: growth inhibition of DT40 Tdp1-/-;hTDP1 cells with camptothecin (screen for TDP1 inhibitors); chicken DT40 Tdp1-/-;hTDP1 cells + 20 nM CPT, ATP luminescence, 48 h; Potency, µM (top dose mostly 46.2 µM), for inactives: top-dose activity change, negative = growth inhibition, actives largely listed as inhibitors; hit rate 12% among 420,000; also: potency is read from the fitted curve at half-maximal effect; % is scaled to controls: 0 for no effect and ±100 for the full control effect; nearly all actives have a fitted effect of over 55% in size
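Cell growth measured by CellTiter-Glo luminescence after a minimum 48 h, 37 C compound exposure with 20 nM CPT in Tdp1-knockout DT40 cells stably expressing hTDP1, seeded 400/well; qHTS titration format.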
TGFb inhibitor: inhibitors of TGF-b signaling. HepG2 CAGA-GFP TGF-b/SMAD3 reporter, GFP fluorescence, 18 h; TGF-beta stimulated, 500 pg/mL final. Potency, µM (doses to about 46.1 µM), inactives show at the highest dose activity, negative = inhibition, usual class: inhibitors. hit rate 1.2% among 410,000. AID 588855; also: potency is read from the fitted curve at half-maximal effect; % is scaled to controls: 0 for no effect and ±100 for the full control effect; nearly all actives have a fitted effect of over 65% in size
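Using HEPG2 CAGA-GFP reporter cells at 1000 cells/well, we pinned test compounds, stimulated with recombinant TGF-beta (500 pg/mL final) and measured total well GFP after 18 h.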
DT40 TDP1 no CPT: qHTS for Inhibitors of human tyrosyl-DNA phosphodiesterase 1 (TDP1): qHTS in cells in absence of CPT; DT40 Tdp1-/- hTDP1 cells, no CPT, ATP luminescence, 48 h; Potency, µM (series often up to 46.2 µM), without a hit: at the top dose activity change, negative = growth inhibition, actives largely listed as inhibitors; hit rate 15% among 420,000; also: potency is read from the fitted curve at half-maximal effect; % is scaled to controls: 0 for no effect and ±100 for the full control effect; nearly all actives have a fitted effect of over 55% in size
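Seeded 400 DT40-hTDP1 cells/well (vehicle DMSO, no 20 nM CPT); pinned compounds; ≥48 hr at 37 °C; CellTiter-Glo luminescence as viability measure.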
TDP1 inh: TDP1 (human) enzyme inhibition | hit rate 0.28% among 350,000 | Potency, µM (highest dose often 130 µM), for inactives: top-dose activity change, negative = inhibition, usual class: inhibitors | recombinant TDP1, AlphaScreen DNA substrate cleavage | AID 485290; also: potency is read from the fitted curve at half-maximal effect; % is scaled to controls: 0 for no effect and ±100 for the full control effect; nearly all actives have a fitted effect of over 40% in size
Target sequence (Q9NUW8 whole entry, looked up): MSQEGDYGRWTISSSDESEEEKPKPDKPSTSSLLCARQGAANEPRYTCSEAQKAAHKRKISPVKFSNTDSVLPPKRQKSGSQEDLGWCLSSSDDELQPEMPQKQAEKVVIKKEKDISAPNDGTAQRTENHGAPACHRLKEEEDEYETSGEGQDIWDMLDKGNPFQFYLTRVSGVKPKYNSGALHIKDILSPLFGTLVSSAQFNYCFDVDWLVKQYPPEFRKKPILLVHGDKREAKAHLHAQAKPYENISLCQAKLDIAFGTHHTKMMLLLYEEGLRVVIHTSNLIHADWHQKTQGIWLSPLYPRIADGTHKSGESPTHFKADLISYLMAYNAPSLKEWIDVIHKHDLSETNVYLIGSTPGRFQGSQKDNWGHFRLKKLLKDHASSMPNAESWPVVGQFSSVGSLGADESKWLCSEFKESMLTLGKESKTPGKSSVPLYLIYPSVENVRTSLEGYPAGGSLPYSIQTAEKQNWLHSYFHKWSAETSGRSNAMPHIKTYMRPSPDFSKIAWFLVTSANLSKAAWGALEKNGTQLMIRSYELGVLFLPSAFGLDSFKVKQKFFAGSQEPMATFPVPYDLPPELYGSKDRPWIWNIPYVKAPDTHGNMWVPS
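Recombinant E. coli-expressed Tdp1 (1 nM) preincubated with compound 15 min at RT, then 5'-biotin/3'-phosphotyrosine-FITC DNA substrate (15 nM) added for 5 min. AlphaScreen beads (10 ug/ml) added, 10 min RT; tyrosine-FITC cleavage read as signal loss.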
Numbers without * were called inactive; ? = inconclusive; / = not tested or not shown; [ ] = another dose, or the depositor's remark. Unless noted, calls follow the shape of the dose curve; as a rule, active = well fitted curve in the direction sought with a large enough effect; inconclusive = small, poorly fitted or top-dose-only effect, or another doubt; inactive = no such curve, though single readings can be large; an effect the other way counts as inactive or inconclusive.

SMILES	HepG2 tox	IL-1B inflam inh	DT40 TDP1 CPT	TGFb inhibitor	DT40 TDP1 no CPT	TDP1 inh
Cc1ccc(NC(=O)C(=O)NCC(c2ccc3c(c2)OCO3)N2CCN(c3ccccc3)CC2)cc1 (stereo not drawn)	-6.4%	/	-0.4%	1.6%	-17.3%	-2.2%
CC(C)Oc1cccc(C(=O)Nc2ccccc2N2CCOCC2)c1	-42.0%	-22.0	-60.9%	1.4%	?	-4.8%
COc1ccc(CCNC(=O)C2(C)CCC(=O)N2CCC(C)C)cc1OC (stereo not drawn)	-21.2%	5.5	9.5%	-21.5%	-8.3%	2.6%
CN1CCN(NC(=O)c2cn(-c3ccccc3)nc2-c2cccc(Br)c2)CC1	-100.5%	-136.2*	?	?	?	5.1%
O=C(Cn1c(=O)n2nc(-c3cccc(F)c3)nc2c2ccccc21)N1CCN(c2ccc(F)cc2)CC1	-16.9%	/	1.5%	-12.5%	-18.2%	5.2%
Cc1cc(C)nc(N2CCN(c3ccc(F)cc3)CC2)n1	-3.4%	8.8	-20.0%	-16.5%	2.8%	/
CCCS(=O)(=O)N1CCCC(C(=O)Oc2ccc(OC)cc2)C1 (stereo not drawn)	-1.2%	22.4	-7.4%	11.9%	-26.7%	/
Cc1cc(NCCCN2CCOCC2)n2nc(C)c(-c3ccc(F)cc3)c2n1	-41.9%	-57.0*	?	-0.9%	16.4µM*	2.9%
Cc1ccccc1Cn1ccn(-c2ccc(F)c(F)c2)c(=O)c1=O	1.1%	/	25.7%	6.2%	1.8%	-3.9%
Cc1ccc(CNC(=O)c2cc(C3CC3)nc3c2cnn3C(C)C)cc1	-7.5%	-29.6	?	-2.7%	18.4µM*	-1.7%
O=C(O)CCC(=O)NCCn1c(-c2ccccc2)csc1=Nc1ccccc1	4.6%	0.1	-8.6%	-3.1%	-1.8%	0.0%
COc1cc(NC(=O)c2cccc(C)c2)c(OC)cc1NC(=O)CN1CCOCC1	-2.9%	?	?	-1.6%	18.4µM*	2.6%
CCOC(=O)c1cnc(-n2nc(C)cc2C)nc1N1CC(C)OC(C)C1 (stereo not drawn)	3.1%	-10.0	?	0.0%	20.6µM*	/
Cc1cccc(/C=N/NC(=O)c2c(-c3ccccc3)noc2C)c1O	-2.0%	134.7	18.4µM*	?	2.91µM*	1.4%
COc1ccc(CC(=O)NCc2nnc(SCCOc3ccccc3)n2C)cc1	-43.7%	-24.9	?	?	?	6.8%
Cc1ccc(S(=O)(=O)N/N=C/c2cccc3c2OCCO3)cc1	-14.9%	23.2	?	0.0%	-36.7%	5.5%
C#CCOCCOCCOCCNc1nc(N2CCN(C(=O)CCCCCCCCCCNC(=O)[C@@H](CCC(=O)O)n3cc(CCCCCN)nn3)CC2)nc(N2CCN(C(=O)CCCCCCCCCCNC(=O)[C@H](CCCCN)n3cc(C[C@@H](C)CC)nn3)CC2)n1	-80.7%	?	?	?	?	5.6%
Cc1ccc(-n2[nH]c(C)c(/C=N/Nc3ccc([N+](=O)[O-])cc3[N+](=O)[O-])c2=O)cc1	-48.8%	-3.0	20.6µM*	?	14.6µM*	11.4%
C/C(CCc1ccc2c(c1)OCO2)=N\NC(=O)c1ccc(C)cc1C	-25.4%	-9.6	0.7%	-10.1%	2.91µM*	-1.2%
CCOc1ccccc1/C=C/c1onc(C)c1S(=O)(=O)N1CCC(C(=O)N2CCCCC2)CC1	8.1%	/	16.4µM*	?	20.6µM*	1.9%
COc1cc(-c2n[nH]c(=S)n2-c2cccc(C(F)(F)F)c2)cc(OC)c1OC	-0.2%	10.6	-8.3%	?	-18.3%	0.0%
COc1ccc(/C=N/N(Cc2ccccc2)c2ccccc2)cc1O	-38.6%	-86.2*	?	?	?	2.5%
Cc1nn(-c2ccc(F)cc2)c(C)c1CN1CCN(CCC(C)C)C(CCO)C1 (stereo not drawn)	0.1%	-24.1	-7.2%	-7.4%	-10.2%	0.0%
CN1CCN(c2ccc(-c3nc(-c4ccccc4)no3)cc2[N+](=O)[O-])CC1	-13.0%	/	?	3.3%	14.6µM*	11.4%
C#CCCCO/N=C1/C[C@@H](O)[C@@H](O)[C@@H]2[C@@H]3C(=O)N([C@@H](C)c4ccccc4)C(=O)[C@H]3CC[C@@H]12	/	/	/	/	/	4.8%[21 µM]
SMILES	HepG2 tox	IL-1B inflam inh	DT40 TDP1 CPT	TGFb inhibitor	DT40 TDP1 no CPT	TDP1 inh
COc1ccc(-c2noc(-c3ccc(NCCc4ccccc4)c([N+](=O)[O-])c3)n2)cc1OC	2.4%	/	-18.3%	-13.8%	-20.0%	-2.9%
Cc1n(C)c2cc(Cl)ccc2[n+]1Cc1ccccc1	-1.1%	-0.7	?	4.5%	23.1µM*	6.3%
Cc1ccc(C)c(-c2csc(NC(=O)C3=COCCO3)n2)c1	-2.1%	-10.4	20.6µM*	-17.0%	16.4µM*	/
COc1ccc(C(=O)Nc2ccccc2C(=O)Nc2ccccc2C(=O)O)cc1	-28.5%	30.8	18.4µM*	-29.7%	23.1µM*	/
Cc1ccc(-c2cn3cccnc3n2)cc1	1.8%	-23.9	12.4%	1.3%	-9.8%	0.0%
Cc1cc(C(=O)N2CCCC(C(=O)c3cc(F)ccc3F)C2)c(C)o1 (stereo not drawn)	15.7%	-4.5	?	1.5%	18.4µM*	0.0%
COc1cc(C=NO)nc(-c2ccccn2)c1	-27.0%	61.2	1.3µM*	?	1.16µM*	/
Cc1cc2c(=O)n(C)c(SCC(=O)Nc3cccc(F)c3)nc2s1	-10.3%	-24.2	-16.2%	10.8%	?	7.8%
CCN1CCN(C(=O)c2cnn(-c3ncc4c(n3)-c3ccccc3CCC4)c2COC)CC1	/	/	-10.3%	/	-23.4%	/
CCOC(=O)c1cc(S(=O)(=O)Nc2c(C)cc(C)cc2C)[nH]n1	-31.3%	/	-11.5%	?	-27.2%	5.3%
COC(=O)c1cc(=O)n(CCc2ccccc2F)c(=Nc2ccc(F)c(Cl)c2)s1	-93.2%	-100.8*	14.6µM*	?	8.2µM*	7.8%
C=C1CCN([C@@H](Cc2ccccc2)C(=O)NCc2ccc(Cl)cc2)S(=O)(=O)c2ccccc21	-11.4%	0.0	?	-18.7%	20.6µM*	/
CNc1nc(C)nc(-n2nc(C)cc2C)n1	-42.9%	-1.3	-9.0%	-16.6%	-3.7%	-2.2%
Cc1ccc(NC(=O)CC(c2ccc(F)cc2)N2Cc3ccccc3C2=O)cc1C (stereo not drawn)	-14.6%	/	-14.6%	-20.4%	-23.8%	/
CC(=O)Nc1ccc(Nc2cc(C(C)C)nc3c(-c4ccccc4)c(C)nn23)cc1	-108.0%	-75.8*	?	?	?	4.1%
